# Experimental data published in PubChem BioAssay (EPA / NIEHS).
# Records with an inconclusive call do not appear. Active and inactive are the calls of the source. Rule for the calls: active = hit-call score of the fitted dose curve at least 0.9, where 1 is the maximum; inconclusive = response in the unintended direction; inactive = score below 0.9.
# Read-out: HMG-CoA synthase (HMGCS2), HMGCS2 (gene 3158)
# Assay: CLD_HMGCS2_48hr: CellzDirect (CLD) Gene Expression Assay for HMG-CoA synthase (HMGCS2) at 48 hours (AID 2283711)
# Experimental: CLD_48hr is a cell-based, multiplexed-readout assay that uses hepatocyte, a human liver primary cell, with measurements taken at 48 hours after chemical dosing in a 96-well plate.CLD_HMGCS2_48hr is one of 16 assay component(s) measured or calculated from the CLD_48hr assay. It is designed to make measurements of mRNA induction, a form of inducible reporter, as detected with chemiluminescence signals by Quantitative Nuclease Protection Assay (qNPA) technology.Data from the assay component CLD_HMGCS2_48hr was analyzed at the endpoint, CLD_HMGCS2_48hr, in the positive analysis fitting direction relative to DMSO as the negative control and baseline of activity. Using a type of inducible reporter, gain-of-signal activity can be used to understand changes in the reporter gene as they relate to the gene HMGCS2. Furthermore, this assay endpoint can be referred to as a primary readout. To generalize the intended target to other relatable targets, this assay endpoint is annotated to the lyase intended target family, where subfamily is HMG-CoA synthase.
# Human hepatocyte cultures were treated daily for two consecutive days with fresh dosing solutions containing appropriate concentrations of the 320 ToxCast chemicals (chemical identities were blinded to CellzDirect and other ToxCast collaborators), vehicle control (0.2% DMSO), and positive control inducers as summarized in Table 1. Due to the large number of treatment groups and chemicals examined, the ToxCast chemicals were divided into two groups (spanning two independent cultures of hepatocytes from separate donor preparations (Hu778: ToxCast plates 1 and 2; Hu776: ToxCast plates 3 and 4). Each preparation of human hepatocyte cultures was treated with respective vehicle control, medium only control, set of six positive controls/reference chemicals for the five hepatic receptor pathways, and a subset of eight of the ToxCast chemicals (indoxacarb, pyrithiobac-sodium, norflurazon, cyhalofop-butyl, methomyl, thiram, acetochlor, and propiconazole). These replicate data, coupled with internal replicates designed within the blinded ToxCast chemical library, provided additional data to evaluate interindividual differences between hepatocyte preparations and their potential impact on chemical profiles.Cell morphology and integrity were evaluated using phase-contrast microscopy as an indicator of hepatocyte cell health (Tyson & Green, 1987). Cultures for each treatment group (i.e., media, vehicle [0.2% DMSO], positive control inducers [multiple concentrations], and the ToxCast chemicals [multiple concentrations]) were observed and cell morphology was assessed relative to vehicle control cultures at each harvest time point (0, 6, 24, or 48 h). […] Images were evaluated at the conclusion of the study to assess changes in cell integrity and account for the effects of chemical exposure on uncharacteristic changes in concentration-dependent gene expression profiles. The results from these determinations of apparent cytotoxicity were annotated (yes/no) alongside the corresponding qNPA data for reference.At the conclusion of each treatment period, hepatocyte cultures (96-well) were washed with 1 volume of HBSS, lysed by addition of 25 ul ArrayPlate lysis buffer (HTG, Tucson, AZ), and 70 ul/well of Denaturation Oil, denatured by incubation at 95C for 10 min, and frozen at approximately -70C until analysis by nuclease protection assay (qNPA) (Roberts et al., 2007). For qNPA analysis, cell lysates were thawed at 50C for approximately 30 min, qNPA probes were added, and samples were incubated at 95C for 10 min to begin the detection process by denaturing the target RNA, dissociating the duplexes and secondary structure hybridization. At the conclusion of the hybridization period, S1 nuclease reagent was added to each sample to digest all nonprotected nucleotides at 50C for 60-90 min. […]
SMILES,outcome,AC50
CCCCOC(=O)[C@@H](C)Oc1ccc(Oc2ccc(C#N)cc2F)cc1,inactive,–
CC(C1CC1)C(O)(Cn1cncn1)c1ccc(Cl)cc1 (stereo not given),inactive,–
CCOP(=S)(OCC)Oc1ccc2c(C)c(Cl)c(=O)oc2c1,–,12.5 nM (active)
COP(=O)(OC)C(O)C(Cl)(Cl)Cl (stereo not given),inactive,–
N#CSCSC#N,inactive,–
COc1cc(OC)nc(Sc2cccc(Cl)c2C(=O)O)n1,inactive,–
CC1=NNC(=O)N(/N=C/c2cccnc2)C1,inactive,–
C[N+]1(C)CCCCC1,inactive,–
C#CC(C)(C)NC(=O)c1cc(Cl)cc(Cl)c1,–,9.4 nM (active)
CC(C)N(C(=O)SCC(Cl)=C(Cl)Cl)C(C)C,inactive,–
COP(=O)(NC(C)=O)SC (stereo not given),inactive,–
CCOP(=S)(OCC)Oc1ccc([N+](=O)[O-])cc1,inactive,–
CCCCSP(=O)(SCCCC)SCCCC,inactive,–
CC[C@H](C)[C@H]1O[C@]2(C=C[C@@H]1C)C[C@@H]1C[C@@H](C/C=C(\C)[C@@H](O[C@H]3C[C@H](OC)[C@@H](O[C@H]4C[C@H](OC)[C@@H](NC)[C@H](C)O4)[C@H](C)O3)[C@@H](C)/C=C/C=C3\CO[C@@H]4[C@H](O)C(C)=C[C@@H](C(=O)O1)[C@]34O)O2,inactive,–
CN(C)[C@@H]1C(=O)C(C(N)=O)=C(O)[C@@]2(O)C(=O)C3=C(O)c4c(O)cccc4[C@@](C)(O)[C@H]3[C@H](O)[C@@H]12,–,164 nM (active)
C=C(C)[C@H]1Cc2c(ccc3c2O[C@@H]2COc4cc(OC)c(OC)cc4[C@@H]2C3=O)O1,inactive,–
COP(=O)(OC)SCn1c(=O)oc2cc(Cl)cnc21,inactive,–
Cc1ccn2nc(S(=O)(=O)Nc3c(F)cccc3F)nc2n1,inactive,–
CNC(=O)ON=C(SC)C(=O)N(C)C,inactive,–
CCCSP(=O)(OCC)Oc1ccc(Br)cc1Cl (stereo not given),inactive,–
CCNc1nc(Cl)nc(NC(C)(C)C#N)n1,inactive,–
CC(COc1ccc(Oc2ccccc2)cc1)Oc1ccccn1 (stereo not given),inactive,–
CCCOc1nn(C(=O)NS(=O)(=O)c2ccccc2C(=O)OC)c(=O)n1C,inactive,–
CN(C)C(=O)Nc1cccc(C(F)(F)F)c1,inactive,–
CCCSP(=O)(OCC)SCCC,inactive,–
CCc1cnc(C2=NC(C)(C(C)C)C(=O)N2)c(C(=O)O)c1 (stereo not given),inactive,–
O=C(O)c1cc(Oc2ccc(C(F)(F)F)cc2Cl)ccc1[N+](=O)[O-],–,26 nM (active)
CCCCN(CC)c1c([N+](=O)[O-])cc(C(F)(F)F)cc1[N+](=O)[O-],inactive,–
CN1COCN(Cc2cnc(Cl)s2)C1=N[N+](=O)[O-],inactive,–
CC(=NC#N)N(C)Cc1ccc(Cl)nc1,inactive,–
